Reference: PubChem BioAssay (Tox21)
Records with an inconclusive call do not appear. Where a call stands in place of a potency, no number is given. Active and inactive are the calls of the source. Calls follow the shape of the dose curve; as a rule, active = well fitted cell-killing curve with a large enough effect in the repeat runs; inconclusive = weak or mixed curves, or effect the other way; inactive = flat fitted curve, though single readings scatter.

assay: qHTS assay to identify small molecule antagonists of the androgen receptor (AR) signaling pathway using the MDA cell line - cell viability counter screen (AID 743041; also: nearly all actives have a fitted effect of over 45% in size); conditions: MDA-kb2 viability, CellTiter-Fluor, 16 h, cells co-treated with R1881 androgen agonist; series mostly up to 70.3 µM
Description: National Center for Advancing Translational Sciences [NCATS]
NIH Chemical Genomics Center [NCGC]
U.S. Environmental Protection Agency [EPA]
National Institutes of Environmental Health Sciences [NIEHS]
National Toxicology Program [NTP]
U.S. Food and Drug Administration [FDA]
Androgen receptor (AR), a nuclear hormone receptor, plays a critical role in AR-dependent prostate cancer and other androgen related diseases. Endocrine disrupting chemicals (EDCs) and their interactions with steroid hormone receptors like AR may cause disruption of normal endocrine function as well as interfere with metabolic homeostasis, reproduction, developmental and behavioral functions. To identify the compounds that inhibit AR signaling, MDA-kb2 AR-luc cell line (from ATCC, deposited by Wilson et al.) was used to screen the Tox21 10K compound library. MDA-kb2 AR-luc cell line is human breast carcinoma cell line that was stably transfected with a luciferase reporter gene under control of the MMTV promoter containing response elements for both androgen receptor (AR) and glucocorticoid receptor (GR). The cytotoxicity of the Tox21 compound library against the MDA-kb2 AR-luc cell line was tested in parallel by measuring the cell viability using CellTiter-Fluor assay (Promega, Madison, WI) in the same wells.
Tox21 Assay Protocol Summary:
MDA-kb2 AR-luc cells were dispensed at 3,000 cells/4 uL/well of culture medium into white wall/solid-bottom 1536-well plates using a Multidrop Combi (ThermoFisher Scientific, Waltham, MA) dispenser. After the assay plates were incubated at a 37C and 0% CO2 for 5 hr, 23 nL of compounds dissolved in DMSO, positive controls or DMSO only was transferred to the assay plate by a Pintool station (Kalypsys, San Diego, CA), followed by addition of 1 uL of agonist (R1881) in culture medium using a Bioraptr Flying Reagent Dispenser (FRD) workstation (Beckman Coulter, Indianapolis, IN, USA). The plates were incubated at a 37C and 0% CO2 for 16 h. After 15.5 h incubation, 1uL of CellTiter-Fluor reagent (Promega) was added using a Bioraptr FRD to each plate for measuring cytotoxicity. The fluorescence intensity was quantified on a ViewLux plate reader (PerkinElmer, Shelton, CT) following 30 min incubation at 37C and 0% CO2.
Potency is read from the fitted curve at half-maximal effect.

SMILES | Potency
CC1(C)C(/C=C(\Cl)C(F)(F)F)C1C(=O)OC(C#N)c1cccc(Oc2ccccc2)c1 (stereo not given) | inactive
CCOC(=O)CC(=O)CCl | inactive
CC(c1ccc(O)cc1)c1ccc(O)cc1 | inactive
O=c1[nH]c2ccccc2n1CCCN1CCC(n2c(=O)[nH]c3cc(Cl)ccc32)CC1 | inactive
CCCCOCN(C(=O)CCl)c1c(CC)cccc1CC | inactive
[CH3][Hg][Cl] | inactive
CN(C)S(=O)(=O)N(SC(F)(Cl)Cl)c1ccccc1 | 24.3 µM (active)
Clc1ccc(C(Cl)(Cl)Cl)c(Cl)c1 | inactive
COC12CC[C@@]3(C[C@@H]1C(C)(O)C(C)(C)C)[C@H]1Cc4ccc(O)c5c4[C@@]3(CCN1CC1CC1)[C@H]2O5 (stereo not given in full) | 60.7 µM (active)
BrC(Br)Br | inactive
c1ccc(Nc2ccc3ccccc3c2)cc1 | inactive
C=CC(=O)OCC(COC(=O)C=C)(COC(=O)C=C)COC(=O)C=C | 7.7 µM (active)
O=C(CCCN1CCC2(CC1)C(=O)NCN2c1ccccc1)c1ccc(F)cc1 | inactive
O=C(O)C1C2CCC(O2)C1C(=O)O (stereo not given) | inactive
N#CC(Cl)Cl | inactive
CC(C)N1C(=O)N(c2ccccc2)CSC1=NC(C)(C)C | inactive
ClC1=C(Cl)[C@]2(Cl)[C@H]3[C@H]([C@H]4C=C[C@H]3C4)[C@@]1(Cl)C2(Cl)Cl | inactive
C[C@@H]1CC[C@@]2(OC1)O[C@H]1[C@@H](O)[C@H]3[C@@H]4CC[C@H]5C[C@@H](O[C@@H]6O[C@H](CO)[C@H](O[C@@H]7O[C@H](CO)[C@@H](O)[C@H](O[C@@H]8OC[C@@H](O)[C@H](O)[C@H]8O)[C@H]7O[C@@H]7O[C@H](CO)[C@@H](O)[C@H](O[C@@H]8O[C@H](CO)[C@@H](O)[C@H](O)[C@H]8O)[C@H]7O)[C@H](O)[C@H]6O)[C@H](O)C[C@]5(C)[C@H]4CC[C@]3(C)[C@H]1[C@@H]2C | 25.8 µM (active)
CC(=O)C(Cl)(Cl)Cl | 26.4 µM (active)
CC(=O)[O-].CC(=O)[O-].O.O.[Cd+2] | inactive

SMILES | Potency
CCOc1cc(C(C)(C)C)ccc1C1COC(c2c(F)cccc2F)=N1 (stereo not given) | inactive
CN(C)CCc1c[nH]c2ccc(O)cc12 | inactive
CC(C)[C@H](C(=O)OC(C#N)c1cccc(Oc2ccccc2)c1)c1ccc(OC(F)F)cc1 (stereo not given in full) | inactive
Nc1ccccc1C(=O)OC/C=C/c1ccccc1 | inactive
Clc1ccc(C(c2ccccc2Cl)C(Cl)(Cl)Cl)cc1 (stereo not given) | inactive
Clc1ccc(C(c2ccc(Cl)cc2)C(Cl)(Cl)Cl)cc1 | inactive
CC(Cc1ccc(C(C)(C)C)cc1)CN1C[C@@H](C)O[C@@H](C)C1 (stereo not given in full) | inactive
CCc1nn(C)c(C(=O)NCc2ccc(C(C)(C)C)cc2)c1Cl | 0.0863 µM (active)
ClC(Cl)=C(c1ccc(Cl)cc1)c1ccc(Cl)cc1 | inactive
Oc1cc(Cl)c(Cl)c(Cl)c1 | inactive
O=C(NC(=O)c1c(F)cccc1F)Nc1cc(Cl)c(OC(F)(F)C(F)F)c(Cl)c1 | inactive
Clc1ccc(CCC(Cn2ccnc2)Sc2c(Cl)cccc2Cl)cc1 (stereo not given) | inactive
CC[C@H](C)[C@H]1O[C@]2(C=C[C@@H]1C)C[C@@H]1C[C@@H](C/C=C(\C)[C@@H](O[C@H]3C[C@H](OC)[C@@H](O[C@H]4C[C@H](OC)[C@@H](O)[C@H](C)O4)[C@H](C)O3)[C@@H](C)/C=C/C=C3\CO[C@@H]4[C@H](O)C(C)=C[C@@H](C(=O)O1)[C@]34O)O2 | inactive
Fc1cccc(Cl)c1CCl | inactive
ClC1=C(Cl)C2(Cl)C3C(Cl)C=CC3C1(Cl)C2(Cl)Cl (stereo not given) | inactive
Cc1cc(C(C)(C)c2cc(C)c(O)c(C)c2)cc(C)c1O | inactive
C[C@@H]1O[C@@H](O[C@H]2C[C@@H](O)[C@]3(CO)[C@H]4[C@H](O)C[C@]5(C)[C@@H](C6=CC(=O)OC6)CC[C@]5(O)[C@@H]4CC[C@]3(O)C2)[C@H](O)[C@H](O)[C@H]1O | inactive
CCCOCC(=Nc1ccc(Cl)cc1C(F)(F)F)n1ccnc1 | 61.1 µM (active)
CN(C)C1CSSSC1 | inactive
CN(C)CCc1c[nH]c2cccc(O)c12 | inactive
